The source of these data is PubChem BioAssay.

The test system of assay [1] is Human papillomavirus type 1a protein E7 (residues 44-93). As to the kind of experiment: HPV1a E7 fragment binders on microarrays, primary screen, biochemical, small-molecule microarray, residues 44-93, 635 nm fluorescence (AID 1108).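 Also: E7 fragment applied at 1 µg/mL in TBST for 1 h at 4 C; score combines spot fluorescence with its signal to noise ratio.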 As to conditions: small-molecule microarray binding, fluorescence 635 nm; higher = more signal.
Assay [2] can be described thus: modulators of HCV replicon luciferase signal, primary screen, HCV replication inhibitor project, Huh7 cells, luciferase reporter (AID 1109).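 Also: huh7 hepatoma cells harbouring a luciferase neomycin HCV replicon reporter; luciferase luminescence as measure of HCV replicon replication; test concentration not given here.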 The following applies: 48 h, higher = more signal.
The target in assay [3] is Left-right determination factor 2 (Homo sapiens) (UniProt O00292). In words: LEFTY2 binders on small-molecule microarrays, primary screen, biochemical, small-molecule microarray, 635 nm fluorescence scan (AID 1110). The following applies: LEFTY2 binding, higher = more signal.
In assay [4] the target is Calmodulin-1 (Homo sapiens) (UniProt P0DP23). As to the kind of experiment: CALM1 binders on microarrays, EGTA buffer, profiling panel, biochemical, small-molecule microarray, Cy5-labelled CALM1 (AID 1111).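 Also: labelled calmodulin applied in Tris saline Tween buffer holding calcium plus EGTA and DTT.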 The following applies: Cy5-CALM1 binding fluorescence, higher = more signal.
For assay [5] the target is unchanged. As to the kind of experiment: calcium-bound CALM1 binders on microarrays, profiling panel, artefact control for SMM control-protein annotation, biochemical, small-molecule microarray, Cy5-labelled CALM1, plus calcium (AID 1112).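 Also: score merges spot fluorescence with signal to noise from triplicate slides.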 As to conditions: Cy5-CALM1 binding fluorescence, higher = more signal.
A short description of assay [6]: small-molecule microarray binders of probe aWnt5a, primary screen, biochemical, biotinylated probe, 635/667 nm fluorescence (AID 1113).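 Also: score merges 667 nm fluorescence intensity with signal-to-noise per printed feature.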 As to conditions: higher = more signal.
Assay [7] is described as follows: small-molecule microarray binders of probe aShh, primary screen, biochemical, biotinylated probe, 635/667 nm fluorescence (AID 1114).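 Also: probe is biotin-labelled aShh protein from a stem cell growth factor screen; measures binding of labelled protein to compounds printed on the slide; score merges feature fluorescence at 667 nm with signal-to-noise.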 As to conditions: higher = more signal.
Assay [8] is described as follows: small-molecule microarray binders of probe aNog, primary screen, biochemical, biotinylated probe, 635/667 nm fluorescence (AID 1115).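 Also: probe is biotinylated aNog protein used at 0.15 µg/mL for 1 h at 4 C; z-score combines 667 nm fluorescence of each spot with its signal to noise.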 As to conditions: higher = more signal.
Assay [9] has as its target Torsin-1A-interacting protein 1 (Homo sapiens) (UniProt Q5JTV8). As to the kind of experiment: LAP1 binders from COS7 cell lysate, primary screen, small-molecule microarray, 635/667 nm fluorescence (AID 1116). As to conditions: COS7-hLAP1 lysate binding, 635 nm fluorescence, higher = more signal.
The target in assay [10] is Alpha-bungarotoxin (Bungarus multicinctus) (UniProt P60615). As to the kind of experiment: alpha-bungarotoxin binders on microarray, profiling panel, artefact control for SMM control protein annotation, biochemical, small-molecule microarray, Alexa647 label, 635/667 nm fluorescence (AID 1117). As to conditions: alpha-BTX-A647 binding fluorescence, higher = more signal.
Sequence of Alpha-bungarotoxin (Bungarus multicinctus) (P60615 whole entry, looked up): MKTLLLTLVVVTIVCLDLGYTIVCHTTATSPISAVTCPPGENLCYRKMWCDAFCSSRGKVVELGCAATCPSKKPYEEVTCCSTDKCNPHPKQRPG

Sequence of Left-right determination factor 2 (Homo sapiens) (O00292 whole entry, looked up): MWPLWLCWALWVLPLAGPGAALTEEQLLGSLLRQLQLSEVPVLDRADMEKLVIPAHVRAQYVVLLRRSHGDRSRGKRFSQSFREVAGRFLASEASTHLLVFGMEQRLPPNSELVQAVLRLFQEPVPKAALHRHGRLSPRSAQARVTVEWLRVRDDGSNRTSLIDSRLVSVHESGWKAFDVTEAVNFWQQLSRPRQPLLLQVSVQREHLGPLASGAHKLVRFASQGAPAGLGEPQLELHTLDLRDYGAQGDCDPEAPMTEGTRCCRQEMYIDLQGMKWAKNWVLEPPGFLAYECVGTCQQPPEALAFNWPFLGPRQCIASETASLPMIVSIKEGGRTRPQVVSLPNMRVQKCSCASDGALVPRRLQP
Sequence of Torsin-1A-interacting protein 1 (Homo sapiens) (Q5JTV8 whole entry, looked up): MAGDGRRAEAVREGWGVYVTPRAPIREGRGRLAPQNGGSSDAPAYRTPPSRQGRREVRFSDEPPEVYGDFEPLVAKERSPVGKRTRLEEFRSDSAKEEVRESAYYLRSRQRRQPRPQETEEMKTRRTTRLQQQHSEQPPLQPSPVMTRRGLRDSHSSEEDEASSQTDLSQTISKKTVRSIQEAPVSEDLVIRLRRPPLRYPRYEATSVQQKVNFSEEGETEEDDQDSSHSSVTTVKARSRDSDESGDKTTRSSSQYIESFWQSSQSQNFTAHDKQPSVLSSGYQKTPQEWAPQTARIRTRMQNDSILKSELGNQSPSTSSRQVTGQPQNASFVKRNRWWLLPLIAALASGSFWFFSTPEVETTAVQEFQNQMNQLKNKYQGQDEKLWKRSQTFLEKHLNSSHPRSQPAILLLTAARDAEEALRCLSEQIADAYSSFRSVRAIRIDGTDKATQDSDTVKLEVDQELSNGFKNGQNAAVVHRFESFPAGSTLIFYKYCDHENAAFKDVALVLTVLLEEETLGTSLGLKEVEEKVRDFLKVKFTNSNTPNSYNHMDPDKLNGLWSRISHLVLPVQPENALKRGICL

With `C=CCNC(=O)[C@@H]1[C@H]2C(=O)O[C@H](c3ccccc3)[C@H](c3ccccc3)N2[C@H](c2ccc(O)cc2)[C@@]12C(=O)Nc1ccc(C#CCNC(N)=O)cc12`, the composite z-score is 1.28 in assay [1]; -1.09 in [3]; -0.0555 in assay [4]; -0.28 in assay [5]; -0.124 in assay [6]; 0.157 in assay [7]. The composite z-score is -0.125 in assay [8], 1.4 in assay [9] and -0.234 in assay [10]. The same compound came in with a z-score in assay [2] of -0.365.

Take `C[N+](C)(C)CCCCNC(=O)[C@H]1C[C@H]2C(=O)N3CCC[C@H]3C(=O)N2[C@H]1c1cccc(OCCO)c1`: the composite z-score in assay [1] was -1.09; in assay [3], 0.766; in assay [4] it was -0.858; in assay [5], 1.03; in [6] it was -0.0721; in [7], 0.0141. For the same compound, the figures for the composite z-score in assay [8], in assay [9] and in assay [10] were 0.0043, 0.854 and -0.912, respectively. Moreover, the z-score in [2] was -0.884.

As to `CC(C)N1C(=O)[C@@]2(Cc3ccccc31)c1ccccc1C(=O)N(Cc1ccccc1Cl)[C@H]2c1ccc(CO)cc1`, the composite z-score in [1] is -0.469; in assay [3], -0.893; in assay [4], -0.493; in assay [5] it was -0.805; in [6] it was -0.105; in [7] it was -0.262. For the same compound, the composite z-score in assay [8] is -0.179; in assay [9], -1.05; in [10], -0.216. Moreover, the z-score in assay [2] is -0.791.

Regarding `COCCOC(=O)N1C(=O)[C@@]2(c3ccccc31)[C@H](C(=O)N1CCc3cc(OC)c(OC)cc3C1)[C@H]1C(=O)O[C@H](c3ccccc3)[C@H](c3ccccc3)N1[C@@H]2c1ccc(OCCO)cc1`, the composite z-score in [1] was 1.02; in assay [3], 0.295; in assay [4] it was 1.28; in [5] it was 0.366; in assay [6] it was -0.147; in assay [7], -0.0863. Further, the values for the composite z-score in assay [8], in [9] and in assay [10] were 0.495, 1.05 and 0.663, respectively. The same compound displayed a z-score in assay [2] of -1.39.

Take `COC(=O)C(CC#Cc1ccc2c(c1)[C@]1(C(=O)N2)[C@H](C(=O)Nc2nc3ccccc3s2)[C@H]2C(=O)O[C@H](c3ccccc3)[C@H](c3ccccc3)N2[C@@H]1c1ccccc1OCCO)C(=O)OC`: the composite z-score in assay [1] was 1.17; in assay [3], 0.286; in assay [4], 1.42; in assay [5], 0.504; in assay [6], -0.0346; in [7], 0.257. Further, the composite z-score was 0.733 in [8], 1.01 in assay [9] and 2.31 in assay [10]. For the same compound, the z-score in [2] was -2.55.

Turning to `COC(=O)[C@@]1(Cc2ccc(OC)cc2)[C@H]2c3cc(C(=O)N(C)C)n(C)c3C[C@H]2CN1C(=O)c1ccccc1`, the composite z-score in assay [1] is 1.45; in assay [3], -0.239; in assay [4] it was 2.01; in assay [5], 0.749; in [6], 0.0337; in assay [7], 0.527. The composite z-score in [8] stood at 2.11; in assay [9], 1.15; in [10], 0.696. Moreover, the z-score in assay [2] is -2.62.

On to `COC(=O)[C@@]1(CCC(=O)OC(C)(C)C)N=C(c2ccc(OCCCO)cc2)O[C@H]1c1ccccc1N=[N+]=[N-]`, for which the composite z-score in assay [1] is 0.799; in [3] it was -0.0736; in assay [4] it was 1.17; in assay [5], 0.356; in assay [6], 0.0101; in [7] it was 0.178. Further, the figures for the composite z-score in [8], in assay [9] and in assay [10] were -0.193, 1.06 and 0.654, respectively. In assay [2], this compound had a z-score of -1.85.

On to `O=C1NC(=O)C2C1C=CC(C(O)c1cc(C(F)(F)F)cc(C(F)(F)F)c1)N2Nc1ccccn1` (stereo not given), for which the composite z-score in assay [1] was -0.2; in assay [3], 0.274; in [4] it was -0.0336; in [5], -0.531; in assay [6] it was -0.0165; in [7], -0.214. In addition, the composite z-score was found to be 0.566 in [8], 1.88 in assay [9] and 0.143 in assay [10]. In addition, the z-score in assay [2] was -0.345.

For the compound `[N-]=[N+]=NCc1ccccc1[C@@H]1OC(c2ccc(OCCCO)cc2)=N[C@]1(Cc1ccccc1)C(=O)NCC(O)CO` (stereo not given in full), the composite z-score was -0.0042 in [1]; -0.559 in assay [3]; 0.168 in assay [4]; 0.305 in assay [5]; 0.262 in assay [6]; 0.559 in assay [7]. The composite z-score amounted to 1.99 in assay [8], 1.95 in [9] and 2.68 in assay [10]. The same compound displayed a z-score in [2] of -1.16.

`CC(C)OC(=O)C=C1C[C@@H](c2ccccn2)O[C@@H](c2ccccn2)O1`: the composite z-score is -0.0187 in [1]; 1.05 in assay [3]; -1.38 in assay [4]; -0.98 in assay [5]; -0.0607 in assay [6]; 0.489 in assay [7]. For the same compound, the composite z-score in [8] was -0.457; in assay [9], 0.429; in [10] it was 0.6. In assay [2], the z-score is -0.884.

`C=CCC(OC(C)=O)[C@@H]1[C@@H](N(Cc2ccc(-c3ccccc3)cc2)C(=O)c2cccc3ccccc23)c2cc(OCCCO)ccc2N1C(=O)c1ccc(-c2ccccc2)cc1` (stereo not given in full): the composite z-score was 0.431 in assay [1]; -0.351 in [3]; 0.468 in assay [4]; 0.553 in assay [5]; -0.187 in assay [6]; -0.0793 in [7]. Moreover, the values for the composite z-score in assay [8], in assay [9] and in assay [10] were -0.443, 0.951 and 0.445, respectively. The z-score in assay [2] was -0.133.

In the case of `COCCOC(=O)N1C(=O)[C@@]2(c3cc(C#CCC(C(=O)OC)C(=O)OC)ccc31)[C@H](C(=O)Nc1nc3ccccc3s1)[C@H]1C(=O)O[C@H](c3ccccc3)[C@H](c3ccccc3)N1[C@@H]2c1ccccc1OCCO`, the composite z-score in [1] was 0.142; in [3], 0.6; in assay [4], 1.69; in assay [5] it was 0.72; in [6] it was -0.0445; in assay [7], 0.151. The composite z-score worked out at 0.106 in assay [8], 0.886 in assay [9] and 2.2 in assay [10]. In assay [2], this compound yielded a z-score of -1.52.

For `C#C[C@H](O[Si](C#Cc1ccc(Oc2ccccc2)cc1)(C(C)C)C(C)C)c1ccccc1`, the composite z-score in [1] is 0.922; in assay [3], 0.764; in assay [4] it was -0.355; in assay [5], -0.571; in assay [6], -0.0519; in assay [7], -0.248. Moreover, the composite z-score was -0.244 in assay [8], 0.692 in [9] and 0.495 in assay [10]. In addition, the z-score in assay [2] was -1.73.

For the compound `CC1(C)C2C=C(C(O)C3C=CC4C(=O)NC(=O)C4N3Nc3ccc(Cl)cc3Cl)C[C@@H]1C2` (stereo not given in full), the composite z-score was 0.772 in assay [1]; -0.0061 in assay [3]; 2.35 in [4]; 1.01 in assay [5]; -0.006 in [6]; 0.275 in [7]. The figures for the composite z-score in [8], in [9] and in assay [10] were 0.503, 1.27 and 1.31, respectively. In assay [2], the z-score was -1.45.

For `Oc1ccc2cc[n+](Cc3sc4ccccc4c3Cl)cc2c1`, the composite z-score is -0.317 in assay [1]; 0.0344 in assay [3]; -0.481 in [4]; -0.683 in assay [5]; -0.124 in assay [6]; 0.318 in assay [7]. Also, the composite z-score in assay [8] is -0.29; in assay [9], 1.22; in assay [10], 1.02. In [2], this compound had a z-score of 0.514.

In the case of `COc1cc2c(cc1OC)CN(C(=O)[C@H]1[C@@H]3C(=O)O[C@@H](c4ccccc4)[C@@H](c4ccccc4)N3[C@@H](c3ccc(O)cc3)[C@]13C(=O)Nc1ccc(C#CCCO)cc13)CC2`, the composite z-score in [1] was 1.4; in assay [3], -0.0265; in [4] it was 0.382; in assay [5], 0.0412; in assay [6], -0.0403; in [7], -0.0553. Also, the composite z-score is -0.472 in assay [8], 0.469 in assay [9] and 1.04 in assay [10]. The same compound yielded a z-score in assay [2] of -0.838.

With `CO[C@H]1O[C@H](CO)[C@@H](OC(=O)Nc2ccc(Oc3ccccc3)cc2)[C@H](OC(=O)Nc2ccc3c(c2)OCO3)[C@H]1OC(=O)Nc1ccc2c(c1)OCO2`, the composite z-score in [1] is 1.3; in [3] it was 0.467; in [4], 1.96; in assay [5], -0.207; in assay [6] it was 0.105; in [7], -0.183. Moreover, the composite z-score in assay [8] came to 0.414; in assay [9] it was 1.62; in assay [10], 2.13. Moreover, the z-score in assay [2] was -0.289.
